Assay outcomes from PubChem.
S2 tox: viability counter-screen for ATXN expression inhibitors; hit rate 0.49% among 400,000; AID 651635; Potency, µM (series often up to 56.7 µM), actives largely listed as cytotoxic; S2 cells (HEK-293 line with an ATXN2-luciferase reporter) viability, CellTiter-Fluor protease fluorescence, 24 h; also: nearly all actives have a fitted effect of over 40% in size
TDP1 cell noCPT: qHTS for Inhibitors of human tyrosyl-DNA phosphodiesterase 1 (TDP1): qHTS in cells in absence of CPT | DT40 Tdp1-/- hTDP1 cells, no CPT, ATP luminescence, 48 h | Potency, µM (series often up to 46.2 µM), actives largely listed as inhibitors | hit rate 15% among 420,000; also: nearly all actives have a fitted effect of over 55% in size
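Growth of hTDP1-complemented DT40 Tdp1-knockout cells is measured by ATP luminescence after at least 48 hr compound exposure at 37 °C, with DMSO substituting for the 20 nM CPT used in the parallel screen.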
TGFb SMAD3 inh: inhibitors of TGF-b signaling; Potency, µM (highest dose often 46.1 µM), hits mostly inhibitors; hit rate 1.2% among 410,000; HepG2 CAGA-GFP TGF-b/SMAD3 reporter, GFP fluorescence, 18 h; TGF-beta stimulated, 500 pg/mL final; AID 588855; also: nearly all actives have a fitted effect of over 65% in size
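GFP signal (ex488/em500-530) from TGF-beta-stimulated HEPG2 CAGA-GFP cells, 500 pg/mL final, 18 h at 37 degrees C in DMEM plus 1% FBS, normalized to unstimulated and DMSO-stimulated controls.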
TDP1 cell CPT: growth inhibition of DT40 Tdp1-/-;hTDP1 cells with camptothecin (screen for TDP1 inhibitors). Potency, µM (top dose mostly 46.2 µM), most hits filed as inhibitors. hit rate 12% among 420,000. chicken DT40 Tdp1-/-;hTDP1 cells + 20 nM CPT, ATP luminescence, 48 h; also: nearly all actives have a fitted effect of over 55% in size
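Cell growth measured by CellTiter-Glo luminescence after a minimum 48 h, 37 C compound exposure with 20 nM CPT in Tdp1-knockout DT40 cells stably expressing hTDP1, seeded 400/well; qHTS titration format.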
HepG2 tox: counter-screen for TGF-b inhibitors: cytotoxicity in HepG2 cells; HepG2 CAGA-GFP viability, ATP luminescence, 18 h; Potency, µM (doses to about 46.1 µM), usual class: cytotoxic; hit rate 0.76% among 410,000; AID 588856
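CellTiter-Glo luminescence gave cytotoxicity after 18 hours at 37 degrees C. The cells were HepG2 CAGA-GFP in 1% FBS DMEM, stimulated with 500 pg/mL TGF-beta after compound addition. %Activity was normalised to no-cell wells (complete cell-killing) and DMSO (no toxicity), and curves were fitted and classified.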
ATXN2 expr inh: reduces ATXN2 reporter expression in HEK-293 cells; hit rate 0.72% among 360,000; HEK-293 ATXN2-luciferase reporter, luminescence, 24 h; Potency, µM (top dose mostly 57 µM), most hits filed as inhibitors; also: nearly all actives have a fitted effect of over 55% in size
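qHTS (up to 57 uM final) was run with 24 h compound exposure of reporter cells at 37 °C. Each well was multiplexed: SteadyGlo luminescence measured ATXN2-luciferase expression after a fluorogenic Gly-Phe-AFC viability readout (25 uM final).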
A number is an active result; n = inactive; u = inconclusive; x = no result given; ! = a repeat was not active; [ ] = dose if it differs, or a comment. The list is not random: actives were taken first. Their share in the collection is about 17%. Calls follow the shape of the dose curve; as a rule, active = well fitted curve in the direction sought with a large enough effect; inconclusive = small, poorly fitted or top-dose-only effect, or another doubt; inactive = no such curve, though single readings can be large; an effect the other way counts as inactive or inconclusive.

SMILES	S2 tox	TDP1 cell noCPT	TGFb SMAD3 inh	TDP1 cell CPT	HepG2 tox	ATXN2 expr inh
COc1ccc(N2CCN(Cc3cc(=O)oc4cc(C)c(Cl)c(C)c34)CC2)cc1	n	9.2µM	n	15µM	n	n
Cn1c(=NC(=O)CCS(=O)(=O)c2ccccc2)sc2cc(F)ccc21	u	u	n	u	n	n
CCCCn1c(-c2csc(C(C)C)c2)n[nH]c1=S	n	n	n	n	n	n
C=CCN(c1ccccc1)S(=O)(=O)c1cccc(C(=O)NCC(c2ccc(OC)cc2)N2CCCCC2)c1 (centres undefined)	n	5.8µM	n	5.8µM	n	u
O=S(=O)(Cc1ccccc1)NCCc1cccc(Cl)c1	n	n	n	n	n	n
CN(Cc1ccon1)C(=O)c1cnn(-c2ncc3c(n2)-c2ccccc2CCC3)c1C1CC1	n	u	x	n[9.04 µM]	x	x
COc1ccc(C)cc1NC(=O)CSc1ncc2c(n1)-c1ccc(Cl)cc1N(Cc1ccccc1)S2(=O)=O	n	u	n	9.2µM	n	n
O=C(c1ccc(Cl)c(S(=O)(=O)N2CCCCC2)c1)N1CCN(c2ccccc2)CC1	n	u	u	23µM	n	n
COc1ccc(C(C)=O)cc1CC1(C)C(=O)Nc2ccc(-c3cccc(C(F)(F)F)c3)cc21 (centres undefined)	n	u	16µM	u	n	u
O=C(NCc1ccccn1)Nc1cccc(Cl)c1	n	n	n	n	n	n
CCCc1nnc(NC(=S)Nc2ccccc2)s1	n	3.3µM	n	4.6µM	n	n
CC(C)c1cc(-c2cc(C(=O)Nc3ccccc3)on2)nc(NC2CCCC2)n1	n	u	n	26µM	n	n
CCOc1ccc(CNC(=O)C(C)n2ccc3cc(S(=O)(=O)N4CCCC4)ccc32)cc1 (centres undefined)	n	21µM	u	u	n	x
Cc1nc2c(OCc3ccc(OC(F)F)cc3)cccn2c1N(C)C(=O)CCC1CCCC1	x	10µM	u	13µM	n	u
O=C(O)[C@@H]1[C@@H]2C[C@@H]2CN1c1ncccc1[N+](=O)[O-]	n	n	n	n	n	n[11.3 µM]
COC(=O)/C=C1\N/C(=N/c2nc(C)c3cc(OC)ccc3n2)NC1=O	u	9.2µM	n	12µM	n	n
CC(C)n1cc(C(=O)NC2CC(C)(C)Cc3c2cnn3-c2ccccc2)cn1 (centres undefined)	n	n	n	n	n	n
CCOC(=O)COc1ccc2c(C)c(CCN(CC)CC)c(=O)oc2c1Cl	n	u	x	u	x	n
Cc1ccc(C(=O)N2CCN(C(=O)c3ccco3)CC2)cc1NC(=O)c1ccco1	n	n	n	n	n	n
Cc1cc(C(=O)CSc2nnc(-c3ccco3)o2)c(C)n1CC1COc2ccccc2O1 (centres undefined)	n	20.6µM	n	16.4µM	n	n
CCC(C)N1CC(O)=C(c2nc3ccccc3[nH]2)C1=N (centres undefined)	n	u	n	23µM	n	n
O=C(CSc1oc(-c2ccccc2)nc1S(=O)(=O)c1ccccc1)c1ccccc1	n	15µM	n	12µM	n	n
Cc1cc(OCc2nc(N)nc(N)c2-c2ccc(Cl)c(Cl)c2)ccc1[N+](=O)[O-]	n	0.13µM	u	0.58µM	n	u
Cc1cccc(-c2c3c(=O)n(C)c(=O)n(C)c3cn2-c2ccccc2O)c1	n	n	n	u	n	n
COc1cc(Br)ccc1NC(=O)c1ccccc1-c1ccccc1C(=O)O	n	n	n	n	n	n
SMILES	S2 tox	TDP1 cell noCPT	TGFb SMAD3 inh	TDP1 cell CPT	HepG2 tox	ATXN2 expr inh
CC(=O)NCCOc1nc(N2CCCCC2)nc(N2CCCCC2)n1	n	15µM	n	n	n	n
CCCNC(=S)NCc1ccc(Cl)cc1	n	u	u	u	n	n
CCc1ccc(-c2nn(-c3ccc(OC)cc3)c3c2cnc2ccc(OC)cc23)cc1	n	6.51µM	n	u	n	n
Nc1c2c(nc3ccccc13)CCCC2	u	18.4µM!	n	16.8µM!	n	u
CCC1CN(C(=O)N2CCC(C(=O)Nc3ccccc3F)CC2)c2ccccc2O1 (centres undefined)	n	23µM!	u	u	n	n
CN(C)c1ccc(/C=C/C(=O)c2cccnc2)cc1	n	n	n	n	n	n
CCN(CC(=O)Nc1ccccc1OC)Cc1csc(CC(=O)Nc2ccc(C)cc2)n1	n	16µM	n	26µM	n	n
O=C1c2ccccc2C(=O)N1CN(C(=O)COc1ccccc1)c1ccc(F)cc1	n	n	n	n	n	n
CCN(C(=O)c1cc2cc(Br)cc(OC)c2oc1=O)c1ccccc1	n	n	n	n	n	n
CC(=O)Nc1cccc(-c2cc(NC=O)c3ncc(-c4ccc(C(C)=O)cc4)n3c2)c1	n	16µM	u	u	n	n
COc1ccc(Cl)cc1-c1cc(C(=O)NCc2cc(C(F)(F)F)cc(C(F)(F)F)c2)[nH]n1	n	15µM	n	u	n	n
COc1ccc(CN(CCC(c2ccc(F)cc2)C2CCOC(C)(C)C2)C(=O)c2ccco2)cc1 (centres undefined)	n	16µM	u	21µM	n	n[11.3 µM]
CCc1ccccc1NC(=O)N1CC(CC)Oc2ccc(Cl)cc21 (centres undefined)	x	u	n	20.6µM	n	x
COc1ccccc1N(CC(=O)N1CCCC1)S(=O)(=O)c1ccc(C)cc1	n	n	n	n	n	n
CCOc1cc(C(Nc2cc(C)ccn2)c2ccc3cccnc3c2O)ccc1OC (centres undefined)	x	u	0.794µM	u	n	x
CCc1ccccc1NS(=O)(=O)c1cc(C)ccc1OC	n	n	n	n	n	n
O=C(Cc1ccccc1)NO	x	n	x	n	x	x
CC(=O)c1ccc(NS(=O)(=O)c2ccc3c(c2)NC(=O)CCS3)cc1	n	x	n	x	n	n
Cc1cccc(-n2nnc(-c3nc(-c4ccccc4)no3)c2N)c1C	n	n	n	n	n	n
COc1ccccc1N1CCN(C2CCCN(C(=O)Cn3cccn3)C2)CC1 (centres undefined)	n	n	n	n	n	n
